Screening data: PubChem BioAssay, National Center for Advancing Translational Sciences (NCATS)
Only a selection was taken, and hits are over-represented in it overall.
Pf Dd2 inh: blocks in vitro growth of P. falciparum Dd2; P. falciparum Dd2 growth, SYBR Green, 72 h; Potency, µM (titrated, usually from 28.9 µM), for inactives: at the top dose activity, negative = inhibition, usual class: inhibitors; 120,000 compounds, 4.3% hits; active means well fitted inhibition curve with a large enough effect;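 further: plate controls were DMSO vehicle for no effect and reference drug for full effect; nearly all actives have a fitted effect of over 65% in size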
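Readout: SYBR Green fluorescence, 485 nm excitation, 535 nm emission, after ~16 h lysis at 37C. Before that, Dd2-infected red cells (2.5% hematocrit) grew 72 h with compound, 29 uM top final concentration.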
The depositor's hits bear a star; i = inactive; [ ] = another dose, or the depositor's remark. Potency means the concentration at half of the fitted maximal effect.

SMILES | Pf Dd2 inh
O=C(NC1CCCC1)c1ccc2c(c1)N(S(=O)(=O)c1ccccc1)CC2 | i
CN1C(=O)C(CC(=O)N2CCCC2)Sc2ncccc21 (stereo unspecified) | i
CC(C)[C@@H](N)C(=O)N1CCC2(CC1)Nc1ccccc1NC2=O | -10%
O=C(CSc1nc2c([nH]c3ccccc32)c(=O)n1-c1ccccc1)Nc1ccccc1C(F)(F)F | 28%
COc1ccccc1C(=O)Nc1c(C(=O)N2CCN(c3ccc(F)cc3)CC2)oc2ccccc12 | 50%
CCN1C(=O)Cc2ccccc2C1C(=O)NCc1ccc(OC)cc1 (stereo unspecified) | -6%
CN(C)CCNC(=O)c1cnc2c(c1)N(C(=O)Cc1cn(C)c3ccccc13)CCC2 | -19%[44.1 µM]
Cc1ccc(CNC(=O)c2nnn3cc(-c4ccc(F)cc4)[nH]c(=O)c23)cc1 | -4%
COC(=O)c1c(NC(=O)c2ccc(S(=O)(=O)N3CCCCC3C)cc2)sc2c1CCN(C(C)C)C2 (stereo unspecified) | 11µM*
Cc1ccc(NC(=O)Cn2c(=O)n(Cc3nc(-c4ccccc4)no3)c(=O)c3cc4c(cc32)OCO4)c(C)c1 | 87%
COc1ccc(NC(=O)N2CCc3c(C(=O)NC(C)C)cccc32)cc1 | -7%
N#Cc1cc2c(nc1SCC(=O)Nc1ccc(Cl)c(C(F)(F)F)c1)C1CCN2CC1 | 5µM*
Cc1noc(C)c1CN1CCOC[C@H](O)C1 | 20%[44.1 µM]
CC(C)c1noc(CC2CCN(C(=O)c3ccc(F)c(Cl)c3)CC2)n1 | 8%
CN1CCN(C(=O)N2CCCCC2)CC12CCC(=O)N(CC(=O)O)CC2 (stereo unspecified) | -8%
COC[C@H]1CCCN1C(=O)CC[C@H]1CNC(=O)[C@@H]2[C@@H](CCN2Cc2ccccc2)N1C | 14%[44.1 µM]
COc1ccccc1CN1Cc2cc(NC(=O)Cc3ccc(F)cc3)ccc2OC(C)C1=O (stereo unspecified) | -13%
Cc1nc(N2CCC(NC(=O)c3ccsc3)CC2)cc(C(F)(F)F)n1 | -7%
Cc1cccc(NC(=O)Cn2c(N(C)Cc3ccccc3)nc(C)cc2=O)c1 | 5µM*
O=C(Nc1ccccc1)N[C@H]1[C@H](O)[C@@H](N2CCC(Cc3ccccc3)CC2)[C@@H]2OC[C@H]1O2 | -5%
Cc1cccc(Cn2nnc3c(=O)[nH]c(C4CCN(C(=O)c5ccccc5F)CC4)nc32)c1 | -18%
O=C(O)c1ccc(C2CCCN(C(=O)CN3CCc4ccccc4C3)C2)cc1 (stereo unspecified) | -15%
Cc1cc(Nc2ccc(F)cc2)nc(-n2nc(C)cc2C)n1 | 11µM*
CCc1sc(NC(=O)CC[C@H]2NC(=O)c3ccccc3NC2=O)nc1C(=O)OC | i
COc1ccc2c(c1)CN(Cc1ccc(C(F)(F)F)cc1)CC[C@H]1COC(=O)N21 | i
SMILES | Pf Dd2 inh
CCNC(=O)CCc1c(C)nn(-c2ccccc2)c1Oc1ccccc1F | i
Cc1cc(C)cc(N2CC(c3nc(-c4cccc(Cl)c4)no3)CC2=O)c1 (stereo unspecified) | 32%
Cc1ccc2nc(CO[C@H]3CN(Cc4ccc(S(C)(=O)=O)cc4)C[C@H]3F)[nH]c2c1 | i
Cc1ccc(C)c(N2CCN(C(=O)c3cc(C)nc4c3c(C)nn4-c3ccccc3)CC2)c1 | 8.9µM*
COCc1cc(N2CCC(c3cccc(OC)c3OC)C2)ncn1 (stereo unspecified) | -11%
CN(CCc1ccccc1)Cc1cnc(S(C)(=O)=O)n1Cc1ccccc1F | i
Cc1ccc(C(=O)NCc2nnc3c(-c4nc(C5CC5)no4)cccn23)cc1C | -13%
Cc1ccc(NC(=O)N2CCC3(CC2)CC(Cc2nc(-c4ccccc4)no2)CCO3)cc1C (stereo unspecified) | 8.9µM*
COc1cc(NC(=O)c2cc(C)nc3c2c(C)nn3-c2ccccc2Cl)cc(OC)c1 | -28%
Cn1ccnc1CN[C@@H]1CO[C@H](CNC(=O)N2CCOCC2)[C@H]1O | -2%[44.1 µM]
Cc1ccc2nc(-c3ccccn3)c(Nc3ccccc3C)n2c1 | 8.9µM*
CNC(=O)[C@@H]1C[C@H](Oc2ccccc2)CN1C(=O)c1cccnc1 | -18%
COc1ccc(CCNC(=O)CN2C(=O)NC(c3ccc(Cl)cc3)C3=C2COC3=O)cc1OC (stereo unspecified) | i
O=C(Nc1ccc(C(F)(F)F)cc1)C(Cc1ccccc1)n1cccc1 (stereo unspecified) | 14µM*
Cc1c(C)n(Cc2ccccc2)c2ccc(C(=O)NC(C)c3ccccc3)cc12 (stereo unspecified) | -10%
Cc1cc(C(=O)N[C@@H]2CN(Cc3ccccn3)C[C@H]2CN(C)C)n[nH]1 | 19%
O=C(O)CCC(=O)N1CCC2(Cc3ccccc3N(C(=O)c3ccc(Cl)cc3)C2)C1 (stereo unspecified) | i
Cn1nc(-c2ccc(C(=O)Nc3cccc(C(F)(F)F)c3)cc2)c2ccccc2c1=O | 3%
COc1ccc(CCN(CC2CCN(C)CC2)C(=O)C(C)N2CCOCC2)cc1 (stereo unspecified) | -7%
COc1ccc(C(CNC(=O)c2oc3cc(C)c(Cl)cc3c2C)N2CCCCC2)cc1 (stereo unspecified) | 1%
COc1ccc(C(=O)N[C@@H]2CCC[C@@H]2C(=O)NCc2cccc(OC)c2OC)cc1 | -28%
COc1ccccc1-c1nc(C(=O)NC2CC2)n2ccncc12 | -19%[44.1 µM]
